# Test results from PubChem BioAssay AID1069 (NMMLSC, 2008).
# Experiment: activators of LNCaP cell differentiation, retest, confirmation, side scatter shift, flow cytometry (AID 1069);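 note: LNCaP human prostate cancer cells in low-serum medium with charcoal-stripped FBS; percent of cells with raised granularity gated so DMSO controls show 10%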
# Details: 4 d, side scatter shift, at 10 µM, stronger effect = higher value
row,Structure (SMILES),side scatter shift [%]
1,COc1ccc(Nc2nc(N3CCCC3)c3ccccc3n2)cc1,21.6
2,O=C(NCCCN1CCOCC1)c1cc2c(s1)CSC2,9.2
3,O=C(NCCCN1CCN(c2cccc(Cl)c2)CC1)c1ccc(N2CCCC2=O)cc1,10.1
4,O=C(c1ccc2c(c1)OCCO2)N1CCCCC1,8.05
5,Cc1nn(Cc2ccc(F)cc2)c(C)c1NC(=O)c1cc(-c2ccc3c(c2)OCO3)on1,1.1
6,O=C(NCCCN1CCN(c2cccc(Cl)c2)CC1)c1nc(-c2ccncc2)no1,2.15
7,CCOC(=O)N1CCC(=C2c3ccc(Cl)cc3CCc3cccnc32)CC1,6.25
8,Cc1ccc(Cn2c(C(=O)NCCCN3CCOCC3)cc3sccc32)cc1,10.8
9,Cn1c(C(=O)NCCCN2CCN(c3ccccc3F)CC2)cc2c(=O)n(C)c3ccccc3c21,7.65
10,O=C(NCC1CCCO1)C1CC(c2ccc(Cl)c(Cl)c2)=NO1 (configuration not stated),2.4
11,Cc1ccccc1OCc1nc(-c2ccc(NC(=O)c3ccc4c(c3)OCO4)cc2)no1,4.6
12,CCCc1cc(-c2n[nH]c(C)c2-c2ccc(C(=O)OCC)o2)c(O)cc1O,5.15
13,CCOC(=O)Cn1nc(-c2ccc(Cl)cc2)cc1N,4.7
14,CCOC(=O)c1c(-c2ccc(C)o2)csc1NC(=O)CN1CCN(CC)CC1,8.3
15,O=C(Cn1cnc2ccccc2c1=O)NCCC(=O)N1CCN(c2ccccc2)CC1,4
16,CCN(CCNC(=O)C1CCCN(Cc2nc(-c3ccc(OC)cc3)oc2C)C1)c1ccccc1 (configuration not stated),35.5
17,Cc1oc(-c2ccccc2F)nc1CN1CCC(C(=O)NCc2cccnc2)CC1,3.9
18,COc1ccc(-c2noc(-c3cc(Cl)ccc3Cl)n2)cc1OC,7.6
19,O=C(CCNC(=O)Cn1ccc2ccccc2c1=O)NCCCN1CCN(c2ccc(F)cc2)CC1,7.25

row,Structure (SMILES),side scatter shift [%]
1,COc1ccc(-n2cc(-c3ccccc3)c3c(N4CCN(CCO)CC4)ncnc32)cc1,9.55
2,Cn1nc(-c2ccc(Cl)cc2)c2cc(C(=O)NCCN3CCOCC3)sc21,5.2
3,Cc1cc(N2CCN(C)CC2)nc2ccc(NC(=O)c3ccc4c(c3)OCO4)cc12,24.6
4,O=c1c2ccccc2nnn1CSc1nnc2sc3ccccc3n12,4.8
5,COc1ccc(OC)c(N=Cc2c(O)[nH]c3ccccc23)c1,6.1
6,Cc1onc(-c2ccccc2Cl)c1C(=O)N(C)C1CCCCC1,5.1
7,Oc1c(CN2CCCCC2)cc(COCc2ccccc2)c2cccnc12,51.2
8,Cc1oc(-c2cccc(Cl)c2)nc1CN1CCC(C(=O)NCc2ccco2)CC1,6.2
9,COCCCN(C(=O)Nc1ccccc1)C(C)c1ccncc1 (configuration not stated),2.8
10,CCS(=O)(=O)N1CCC(C(=O)NCCCN2CCN(c3ccccc3F)CC2)CC1,12.6
11,COc1cccc(-c2cc(C(=O)N3CCN(C(c4ccccc4)c4ccccc4)CC3)no2)c1,2.7
12,COc1ccc(S(=O)(=O)Nc2ccc(F)c(Cl)c2)cc1OC,6.75
13,COc1ccc(-c2cc3c(=O)n(CC(=O)NC4CCN(Cc5ccccc5)CC4)ncn3n2)cc1,5.5
14,O=C(NCCCN1CCN(c2ccccc2F)CC1)C1CCCN(S(=O)(=O)c2cnc[nH]2)C1 (configuration not stated),4.1
15,CCN1CCN(C(=O)C2CCN(Cc3nc(-c4cccc(Cl)c4)oc3C)CC2)CC1,19.1
16,Cc1oc(-c2ccc(Cl)cc2)nc1CN1CCC(C(=O)NCCCN2CCCC2=O)CC1,1.8
17,COc1ccc(-c2ccc(-c3nnn(CC(C)=O)n3)cc2)cc1,2.95
18,CCOC(=O)N1CCN(C(=O)C2CCCN(Cc3nc(-c4ccc(Cl)cc4)oc3C)C2)CC1 (configuration not stated),4.15
